Source: PubChem BioAssay
RAM inhibit: inhibitors of the yeast RAM network, primary screen, dse1pr::URA3 reporter, 5-FOA selection | S. cerevisiae dse1pr::URA3 reporter, 5-FOA growth OD615, 2 d; analog-sensitive cbk1-as2 kinase mutant strain | inhibition, % at 50 µM | 1.8% of 190,000 active | AID 868, 2007;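 active = inhibition above a set limit, 3 SD over mean compound inhibition, cut at about 8.4% in these data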;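 also: 0% = DMSO-only wells with no growth and 100% = 10 µM 1-NA-PP1 full growth; inhibition rescues growth on 5-FOA so higher OD means more RAM inhibition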
Lmaj promast: Leishmania major promastigote growth inhibition, primary screen. Leishmania major promastigotes, resazurin fluorescence viability. inhibition, % at 10 µM. 9% of 200,000 active. AID 1063, 2008; in the data active = inhibition above about 50%;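 also: promastigotes grown with compound for 44 hours at 28 °C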
WT yeast gro inh: growth inhibition of WT strain, primary screen, mitochondrial fusion inhibitor project, WT and mutant strains, chemical genetic; inhibition, % at 10 µM; mitochondrial fusion phenotypic screen; AID 1362, 2008; 2.1% of 190,000 active; in the data active = inhibition above about 58%; tested in S. cerevisiae
CHOP inh: inhibitors of CHOP promoter induction, primary screen, cell-based, unfolded protein response, luciferase reporter; CHO-K1 CHOP-promoter luciferase, tunicamycin-induced, 15-18 h; inhibition, % at 10 µM; 3.8% of 220,000 active; AID 2732, 2010;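 active = compounds that reduced the stress-induced luciferase reporter signal by more than about 70% of percent inhibition, limit read from the data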;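 also: 0% = tunicamycin plus vehicle and 100% = wells without tunicamycin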
The depositor's hits bear a star; . = no result shown. Shown are actives, neighbours in structure and some others; about 13% of the full set was active somewhere.

SMILES | RAM inhibit | Lmaj promast | WT yeast gro inh | CHOP inh
Cc1nn(-c2ccccc2)c(C)c1C(=O)OCC(=O)N1c2ccccc2NC(=O)C1(C)C | 3 | 88* | -5 | 34
CC1CCCC(NC(=S)NC(=O)c2ccccc2Br)C1C (centres undefined) | 8 | -1 | 63* | 89*
c1ccc(Cn2cc(CN3CCCO3)c(-c3ccc4c(c3)OCO4)n2)cc1 | 5 | 0 | 3 | 5
CCc1ccc(NC(=O)c2ccc(F)c(S(=O)(=O)NCC3COc4ccccc4O3)c2)cc1 (centres undefined) | 3 | 4 | 37 | 78*
O=C(NNC(=S)Nc1ccc(Cl)cc1Cl)C1CC1 | 1 | -9 | -16 | 7
CC(=O)Nc1c(C(=O)N2CCN(c3ccccn3)CC2)cnn1-c1ccc(C)cc1 | 1 | -6 | -11 | 17
O=C(CCC(NC(=O)OCc1ccccc1)C(=O)OCc1ccccc1)NCC(=O)OCc1ccccc1 (centres undefined) | 8.8* | -7 | 3 | 34
C=CCn1c(SCc2c(C(=O)OC)sc(N)c2C(=O)OC)nnc1-c1ccc(Br)cc1 | 5 | 99* | 10 | -16
Cc1ccccc1Cn1c(=N)n(CC(O)c2ccco2)c2ccccc21 (centres undefined) | 1 | 78* | 5 | 60
CCCCN(CCCC)C(=O)c1ccccc1NC(=O)CN1C(=O)c2ccccc2C1=O | 0 | -7 | 4 | 40
COc1cc(OC)c(OC)cc1/C=N/NC(=O)CCc1c(C)n[nH]c1C | . | . | . | 6
CC1=NN(C(=O)c2ccc(Cn3ccc([N+](=O)[O-])n3)cc2)C(O)(C(F)(F)F)C1 (centres undefined) | 0 | -9 | -16 | 24
FC(F)(F)c1cc(-c2ccco2)nc(NCc2cccnc2)n1 | 0 | 7 | 7 | 21
CCOC(=O)c1cnc(SC)nc1Oc1cccc(NS(=O)(=O)c2ccc(C)cc2)c1 | 8 | 11 | -2 | -11
CC1=C(C(=O)Nc2ccccc2)C(c2ccncc2)C(C#N)=C(SCC(=O)Nc2ccccc2)N1 (centres undefined) | 1 | 99* | 2 | 8
CCCN1CN=C(Nc2nc3ccccc3o2)NC1 | . | . | . | -34
Cc1cc(C)c2sc(N(CCCN(C)C)C(=O)CN3C(=O)c4ccccc4C3=O)nc2c1 | -1 | 41 | 38 | 29
COC(=O)c1ccc(N2C(=O)CC(SCC(=O)Nc3ccc(OC)cc3)C2=O)cc1 (centres undefined) | . | . | . | 15
O=C(NCCc1nnc2ccc(NCc3ccc(Cl)cc3)nn12)c1ccccc1 | 8.5* | -11 | 2 | -6
Cn1c(=O)c2c(nc(SCc3ccccc3)n2Cc2ccc(Cl)cc2)n(C)c1=O | 8.9* | 20 | 42 | 50
CCOc1ccc(NC(=O)CCC(=O)c2ccc(-c3ccccc3)cc2)cc1 | 4 | 50* | -20 | 7
COc1c(C(=O)Nc2ccc(Cc3ccncc3)cc2)ccc2ccccc12 | -1 | 18 | 68* | 28
COc1ccccc1C(=O)COC(=O)c1ccccc1OCC(=O)Nc1ccc(SC(F)F)cc1 | 9.2* | 1 | -7 | -14
COc1cccc(NC(=O)Cn2c(=O)n(-c3ccccc3)c(=O)c3sccc32)c1 | 2 | 19 | -6 | 1
CC(C)(C)NC(=O)C(c1ccncc1)N(Cc1ccc(F)cc1)C(=O)c1ccc(-c2ccccc2)[nH]1 (centres undefined) | 1 | 99* | 30 | 30
SMILES | RAM inhibit | Lmaj promast | WT yeast gro inh | CHOP inh
CS(=O)(=O)Cc1nc2ccccc2oc1=O | 0 | 100* | 20 | 41
Cc1ccccc1NC(=O)CSc1nnc(-c2ccco2)c(-c2ccco2)n1 | 2 | 93* | 4 | -18
COC(=O)c1ccc(OS(=O)(=O)N(C)C)cc1 | 1 | 1 | -8 | 7
O=C(Nc1ccc(/C=C/c2nc3ccccc3o2)cc1)c1ccc(F)cc1 | 7 | -7 | 5 | 23
COc1ccc(C(C)=O)cc1COC(=O)c1cnc(Cl)c(Cl)c1 | 9.9* | -2 | -14 | 27
COC(=O)c1ccc(COC(=O)CCC(=O)c2cccs2)cc1 | -1 | -3 | -12 | -50
COc1ccc(C(=O)c2ccc(OC)c3cccc(O)c23)cc1OC | 3 | 3 | -8 | 21
CCOC(=O)CN(c1cc([N+](=O)[O-])ccc1OC)S(C)(=O)=O | 0 | -6 | 1 | 0
CCCCN(CC)CCCNC(=O)c1cn(CC)c2ccc(S(=O)(=O)N3CCc4ccccc4C3)cc2c1=O | 0 | 98* | 4 | 22
CC(C)(C)NC(=O)CCc1ncc(C(F)(F)F)cc1Cl | 4 | 2 | 12 | 1
Cn1c(SCc2cccnc2)nc2c(c1=O)SCC2 | 0 | 1 | -3 | 19
Cc1cc(C(=O)c2ccc(C(C)(C)C)cc2)c(NC(=O)CCl)s1 | 3 | 96* | 55 | 31
Cc1ccc(NC(=O)Nc2ccc(Cl)cc2)c(Br)c1 | 5 | -1 | 30 | 86*
CCOC(=O)N(NC(=O)C(O)(CC(C)C)CC(C)C)c1ccccc1 | 2 | -2 | 8 | 29
Cc1sc(NC(=O)CCl)c(C(=O)c2ccccc2)c1C | 0 | 101* | -17 | 108*
c1csc(C(c2nnnn2C2CCCCC2)N2CCN(c3nc4ccccc4s3)CC2)c1 (centres undefined) | 6 | 93* | 24 | 13
COc1ccc(C(=O)n2cc(C(=O)c3cc(C)ccc3O)cn2)cc1 | 2 | -11 | 8 | 53
Cn1cc(NC(=O)Nc2ccc(C(F)(F)F)cc2)c(C(F)(F)F)n1 | . | . | . | 18
Cc1nn(Cc2c(Cl)cccc2Cl)c(C)c1NC(=O)c1cnn2c(C(F)F)cc(-c3ccccc3)nc12 | 2 | 67* | 6 | 52
COc1cc(C2C3=C(CC(C)(C)CC3=O)OC(N)=C2[N+](=O)[O-])ccc1O (centres undefined) | 2 | -5 | -16 | -10
COc1ccc(CCNC(=O)CSc2nncs2)cc1 | 2 | 59* | -11 | 14
CCN(c1nc(N)c(C(=O)N=C(N)N)nc1Cl)C(C)C | . | . | . | -7
CCCCNc1nc(N(C)c2ccccc2)nc(-n2ccnc2)n1 | 0 | 98* | 50 | 70
O=C(OCc1nc2ccccc2[n+]([O-])c1C(=O)c1ccccc1)c1cccs1 | 1 | 86* | 2 | 6
COc1ccc(C(c2nnnn2Cc2ccccc2)N2CCN(c3nc4ccccc4s3)CC2)cc1 (centres undefined) | 4 | 100* | 8 | 21
SMILES | RAM inhibit | Lmaj promast | WT yeast gro inh | CHOP inh
Cc1cccc(NC(=S)NC2CC3CCCC(C2)N3Cc2ccco2)c1 (centres undefined) | 0 | 63* | -2 | 1
O=C1CCCC2=C1C(c1ccccc1)C1C(=O)c3ccccc3C1=N2 (centres undefined) | 4 | 62* | 10 | 11
Cc1ccc(C(C(=O)NC2CCCC2)N(C(=O)Cc2cccs2)c2ccc(C)c(C)c2)o1 (centres undefined) | 1 | 19 | 63* | 27
CC1(C)Cc2nc3oc4c(=O)n(CC(=O)Nc5ccc(Cl)cc5)cnc4c3cc2CO1 | . | . | . | 95*
COC(=O)/C=C1\SC(N)=NC1=O | . | . | . | 6
CCCCOc1ccc(CNC(=S)N/N=C/c2ccc(OC)c(OC)c2)cc1 | 4 | 30 | 45 | 88*
COc1ccccc1NC(=O)CSc1nnc(COc2ccccc2OC)n1C | -1 | -5 | -14 | 13
